Compound activity: PubChem BioAssay, National Center for Advancing Translational Sciences (NCATS)
Most compounds without a hit are left out; they make up all but 7.5% or so of the library.
ELG1 DNA repair – inhibitors of ELG1-dependent DNA repair in HEK293T cells; HEK293T ELG1-luciferase reporter, luminescence, 16 h; DNA damage induced by 5-fluorouridine; AID 504467; hit rate 2.3% among 330,000; Potency, µM (doses to about 46.1 µM), hits mostly inhibitors; also: nearly all actives have a fitted effect of over 55% in size
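Cells (2,000 per well) received 5-fluorouridine plus test compound or DMSO and were incubated 16 hr at 37 °C, 5% CO2. Luciferase activity was read by luminescence 30 min after ONE-Glo addition; signal suppression marked inhibition of damage-induced ELG1 function.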
B2AR arrestin – beta2AR (human) beta-arrestin recruitment activity; hit rate 0.02% among 330,000; P07550; beta-arrestin recruitment to beta2AR, cell-based reporter; Potency, µM (doses to about 46.1 µM), most hits filed as activators; AID 492947; also: nearly all actives have a fitted effect of over 65% in size
Target sequence (P07550 whole entry, looked up): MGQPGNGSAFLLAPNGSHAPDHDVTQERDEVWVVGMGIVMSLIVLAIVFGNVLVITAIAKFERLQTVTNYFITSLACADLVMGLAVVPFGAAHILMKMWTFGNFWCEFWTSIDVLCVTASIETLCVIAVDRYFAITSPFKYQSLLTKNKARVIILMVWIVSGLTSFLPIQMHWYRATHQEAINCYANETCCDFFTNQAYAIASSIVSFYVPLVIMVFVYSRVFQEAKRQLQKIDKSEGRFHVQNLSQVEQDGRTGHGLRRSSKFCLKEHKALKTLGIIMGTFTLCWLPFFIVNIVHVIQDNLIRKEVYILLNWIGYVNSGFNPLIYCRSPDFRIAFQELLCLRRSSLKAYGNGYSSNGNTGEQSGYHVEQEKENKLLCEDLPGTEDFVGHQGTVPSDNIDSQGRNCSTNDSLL
RORg inh – blocks mouse ROR gamma transcriptional activity; P51450; Drosophila S2 Gal4-RORgamma UAS-luciferase reporter, 20 h; Potency, µM (top dose mostly 53.6 µM), hits mostly inhibitors; hit rate 5.4% among 310,000; also: nearly all actives have a fitted effect of over 60% in size
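Luminescence from a UAS-regulated Photinus luciferase reporter in stably transfected Drosophila Schneider cells is measured; decreased signal marks ROR gamma inhibition. Fusion expression is induced by 700 uM copper sulfate for 20 hr.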
Gal4-VP16 FLuc – inhibits Gal4-VP16 luciferase reporter, ROR gamma counter-screen; hit rate 3.5% among 310,000; Potency, µM (highest dose often 53.6 µM), usual class: inhibitors; Drosophila S2 Gal4-VP16 UAS-luciferase, luminescence, 20 h; AID 2546;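 also: Gal4-VP16 expression switched on by copper sulfate through the metallothionein promoter; nearly all actives have a fitted effect of over 50% in size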
TSHR antag – antagonists of human thyroid stimulating hormone receptor | P16473 | TSHR-expressing cells, TSH-stimulated cAMP HTRF, 2 h; hits give low values | activity change, negative = inhibition, % at 11.5 µM | hit rate 0.2% among 330,000 | AID 504810;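 active = activity change below a set negative limit, meaning inhibition stronger than a set level, cut at about -70% in these data; inconclusive = activity change between two set negative limits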
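Read-out is FRET at 665 nm (cryptate excitation 337 nm) from a cryptate-tagged anti-cAMP antibody, competed by cell cAMP against cAMP-d2. Compounds are tested on freshly harvested TSHR cells challenged with 4nM TSH (EC80) for 2 hours at 37 deg C.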
Hits are given with their value; n = inactive; u = inconclusive; x = no result given; [ ] = dose if it differs, or a comment. Unless noted, calls follow the shape of the dose curve; as a rule, active = well fitted curve in the direction sought with a large enough effect; inconclusive = small, poorly fitted or top-dose-only effect, or another doubt; inactive = no such curve, though single readings can be large; an effect the other way counts as inactive or inconclusive.

SMILES	ELG1 DNA repair	B2AR arrestin	RORg inh	Gal4-VP16 FLuc	TSHR antag
Cc1ccsc1/C=N\NC(=O)Cn1nnc2ccccc21	n	n	14µM	u	n
COc1cccc(/C=C/C(=O)OCC(=O)NCC2CCCCC2)c1OC	n	n	x	x	n
COc1ccc(-c2cn[nH]c2-c2ccc(OCc3ccc([N+](=O)[O-])cc3)cc2O)cc1	u	n	2.82µM	2µM	n
O=S(=O)(Nc1ncccn1)c1ccc(NC(=S)Nc2ccccc2Cl)cc1	n	n	n	n	n
O=C1CCC(O)CCN1CCSc1ccccc1 (stereo not given)	u	n	n	n	n
Cc1cc(C=O)c(C)n1-c1ccc(Oc2ccc([N+](=O)[O-])cn2)cc1	u	n	n	u	n
CCc1ccc(-c2csc3[n+]2CCN3C(C)=O)cc1	u	n	n	n	n
Cc1ccc(C)c(NC(=S)N2CCN(c3cccc(C(F)(F)F)c3)CC2)c1	n	n	4.5µM	11µM	n
CCOc1ccccc1NC(=O)C(=O)N/N=C/c1cc(Br)ccc1O	u	n	1.8µM	u	n
CC1=CC2C(C(C)C)CCC(C)(O)C2CC1 (stereo not given)	x	x	n	n	x
O=C1Nc2ccc(Br)cc2C12NNc1ccccc1O2 (stereo not given)	n	n	11.2µM	u	n
Nc1ccc(C(=O)N/N=C/c2cn(Cc3ccc(F)cc3)c3ccccc23)cc1	n	n	n	u	n
Cc1nc2c(sc3nc(N4CCOCC4)c4c(c32)CC(C)(C)OC4)c(-c2ccccc2)c1C(=O)O	3.7µM	n	n	n	n
O=C(c1cnccn1)N1CCC[C@@]2(CCN(c3cccc(-c4ccccc4)c3)C2)C1	x	x	n	n	x
COc1cc2c(cc1OC)-c1nnnn1C(C)(C)C2	n	n	n[0.365 µM]	x	n
CCc1n[nH]c(=S)n1/N=C/c1ccccc1OCc1ccc(Cl)cc1	u	n	n	n	n
[O]=[Bi][O][Bi]=[O]	x	x	n[10 µM]	n	x
Cc1cc(C(=O)CSc2nc(N)cc(N)n2)c(C)n1CC1CCCO1 (stereo not given)	n	n	x	x	n
CCOc1cccc(/C=N/Nc2ccc(S(=O)(=O)N(CC)CC)cn2)c1O	n	n	1µM	3.16µM	n
COc1ccc(-n2cnnc2SCC(=O)c2ccc(S(=O)(=O)N3CCOCC3)cc2)cc1	n	n	u	20µM	n
CCN1C=C(Cc2ccc(OC)cc2)C2=C(C1)C(c1ccc(OC)cc1)C(C#N)=C(N)O2 (stereo not given)	21µM	n	n	n	n
COc1ccc(C(=O)O/N=C(\N)c2cccc(C)c2)cc1OC	u	n	1µM	u	n
COc1cc2c3nnc(-c4ccc(F)cc4)c-3cn(Cc3ccccc3F)c2cc1OC	u	n	6.3µM	5µM	n
C=CCn1c(C)cc(C2=NNC(=NC(C)(C)C)SC2)c1C	u	n	11µM	10µM	n
Nc1nc(SCC(=O)Nc2ccc(Oc3ccccc3)cc2)n[nH]1	n	n	u	17.8µM	n
SMILES	ELG1 DNA repair	B2AR arrestin	RORg inh	Gal4-VP16 FLuc	TSHR antag
COCCOC(=O)C1=C(C)N(c2ccccc2)C(=O)NC1c1cccc([N+](=O)[O-])c1 (stereo not given)	n	n	u	17.8µM	n
O=C(/C=C/c1ccccc1)NCCSCc1ccccc1	u	n	u	12.6µM	n
Cc1ccc(C)c(C(=O)N(Cc2nc(-c3ccc(Cl)cc3)no2)C(C)C)c1	20.6µM	n	n	n	n
CCn1cc(/C=N/NC(=O)c2cc3c(ccc4ccccc43)o2)c2ccccc21	u	n	7.1µM	u	n
CCOC(=O)c1c(NC(=O)c2ccncc2)sc(C)c1C	n	n	n	n	n
COc1ccc(-c2noc(CCC(=O)N3CCN(c4cccc(OC)c4)CC3)n2)cc1	25.9µM	n	x	x	n
CCCCn1c(N)c(N(CC(C)C)C(=O)C2=COCCO2)c(=O)[nH]c1=O	n	n	x	x	n
O=C(Nc1ccc2c(c1)OCO2)c1noc2c1CCCC2	u	n	n	n	n
C=CCc1c(C)nc(SC)nc1Nc1ccc(C(=O)O)cc1	u	n	n	n	n
CC1CCCN(S(=O)(=O)c2ccc(C(=O)Nc3nnc(-c4ccccn4)o3)cc2)C1 (stereo not given)	u	n	1.8µM	n	n
CCNC(=S)Nc1cccc(F)c1C	n	n	12.6µM	n	n
CNC(=S)N/N=C/c1c(Cl)cccc1Cl	n	n	3.16µM	6.31µM	n
Cc1nnc(SCC(=O)Nc2nc3ccccc3s2)n(N)c1=O	u	n	n	n	n
CSc1nnc(NC(=O)C23CC4CC(CC(C4)C2)C3)s1	u	n	18µM	u	n
Cc1ccc(CNC(=O)c2cccc3c2C(=O)c2ccc(N4CCCCC4)cc2S3(=O)=O)cc1	u	n	x	x	n
Cc1ccccc1CSc1nccn1-c1ccccc1	u	n	2.51µM	12.6µM	n
Fc1ccccc1-c1nc(-c2ccccc2)no1	u	n	n	n	n
Brc1ccc(-c2csc(N3CCCCC3)n2)cc1	x	n	x	x	n
CC(=O)N1c2ccc(S(=O)(=O)N3CCC(C(=O)N4CCC(C)CC4)CC3)cc2CC1C (stereo not given)	u	n	n	n	n
COc1ccc(NC(=O)c2c(Nc3ccccc3)sc(C(=O)c3ccc(F)cc3)c2N)cc1	u	n	n	13µM	n
CC1Cc2ccccc2N1C(=O)CSc1nnnn1C (stereo not given)	n	n	n	n	n
Cn1cc(Cl)c(/C(N)=N/OC(=O)c2ccccc2C(F)(F)F)n1	u	n	n	n	n
CCCCNCc1nc2ccccc2c(=O)[nH]1	n	n	10µM	u	n
CCCCNc1nc(C)nc2c1nc(-c1ccccc1)n2C1CCN(Cc2ccccc2)C1 (stereo not given)	x	x	11.2µM	n	x
O=C(Nc1ccc(-c2cccc(F)c2)cc1)C1CCCN(Cc2ccccn2)C1 (stereo not given)	n	n	13µM	11µM	n
SMILES	ELG1 DNA repair	B2AR arrestin	RORg inh	Gal4-VP16 FLuc	TSHR antag
COc1ccccc1C(=O)O/N=C(\N)c1ccccn1	u	n	3.2µM	u	n
CCCCNC(=S)Nc1cc([N+](=O)[O-])ccc1C	n	n	11.2µM	u	n
Cc1nc(N2CCOCC2)c2nc(-c3ccccc3)n(CCCN(C)C)c2n1	x	x	n	n	x
Cc1ccc(C)c(NC(=S)N2CCC(NC(=O)C3CCCCC3)CC2)c1	n	n	n	n	n
Cc1cccc(-n2c(CNC(=O)Cc3ccccc3)n[nH]c2=S)c1	n	n	n	n	n
COc1ccc(C(=O)NC(=S)Nc2ccc(NC(=O)c3ccco3)cc2)cc1[N+](=O)[O-]	u	n	u	u	n
CCn1c(C)nc2cc(C(=O)NNC(=S)Nc3ccccc3Cl)ccc21	u	n	11.2µM	20µM	n
Cc1ccccc1C(=O)NC(=S)NCC(=O)c1ccccc1	n	n	11µM	u	n
Cc1ccsc1C(=O)C1CCCN(Cc2cccn2-c2ccc(Cl)cn2)C1 (stereo not given)	n	n	n	n	n
